Data published in PubChem BioAssay (NCI).
Several values for one entry are separate records, joined by “and”; a condition that tells them apart may be missing. Equal values may be shown once. Compounds without any hit were thinned out: in the full panel of roughly 79,000, 15% have a hit. Values without a mark were called inactive. Activity calls are given as the source filed them. No stated cut-off is given here; in the data, active means growth inhibition above about 70%; inactive means the rest.

Experiment: NCI Yeast Anticancer Drug Screen. Data for the rad50 strain (AID 155);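 further: 0% = growth of vehicle-only cultures of the same strain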
Conditions: S. cerevisiae rad50 strain growth inhibition; at 50.0 µM; active compounds read high
Summary of the method: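 Relative growth inhibition (compound vs vehicle) was measured in yeast with a defined repair-gene alteration.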

Going from `CC(Cc1ccc(O)cc1)NCC(O)c1ccc(O)c(O)c1` (stereo not given) to `Cc1cc(Cl)ccc1NC(=O)/C(CC(=O)CC(c1ccccc1)c1c(O)c2ccccc2oc1=O)=N\O` (stereo not given), the growth inhibition falls from 10.6% to -14.9%.

Compared with `O=c1[nH]cc(CCl)c(=O)[nH]1`, `O=C1NC(=O)C2(O)NC(=O)NC2(O)N1` (stereo not given) is lower in growth inhibition: 3.2% for the first, -27.1% for the second.

First: CC1(C)C=C(NC(=O)N2CC2)C(C)(C)N1O
Second: C=C(C)C(=O)OCC12CCC(C)=CC1OC1C(=O)C(OC(=O)C(=C)C)C2(C)C12CO2 (stereo not given)
The growth inhibition of the first is higher: 12.7% for the first, 8.55% for the second.

Going from `Cc1nnnn1C` to `Cc1cccc(-n2c(C)nc3ccccc3c2=O)c1C`, the growth inhibition falls from -13.2% to -15.2%.

Compared with `NNC(=O)c1ccc(N)cc1`, `COP(=O)(OC)C(=O)c1ccc(C)cc1` is higher in growth inhibition: -12.1% for the first, 14.7% for the second.

First: Nc1ccccc1C(=O)O
Second: COP(=O)(OC)C(=O)c1ccccc1
The growth inhibition of the first is higher: 15.3% for the first, -11.6% for the second.

Going from `Cc1c([N+](=O)[O-])cc(C(C)(C)C)c(O)c1[N+](=O)[O-]` to `CC(C)(C[N+](=O)[O-])C[N+](=O)[O-]`, the growth inhibition falls from 60.6% to -1.45%.

First: CN(C)CCN(C)C.[C-]#[O+].[C-]#[O+].[C-]#[O+].[C-]#[O+].[W+2]
Second: CCN(CCCl)c1ccc(NC(=O)c2cc(C(=O)NCCN(C)C)cc(C(=O)Nc3ccc(N(CC)CCCl)cc3)c2)cc1
The growth inhibition of the first is lower: -13% for the first, 35% for the second.

Going from `C1CC2OC2CC1C1CO1` (stereo not given) to `O=C(C1CO1)C(Cl)(Cl)Cl` (stereo not given), the growth inhibition falls from -0.4% to -3.95%.

First: COCCCNP(=O)(OC(C)C)OC(C)C
Second: COc1ccc([N+](=O)[O-])cc1CNCCCl
The growth inhibition of the first is higher: 0.75% for the first, -2.75% for the second.

Compared with `[Be]=[Se]`, `O=[N+]([O-])c1ccc(OCc2ccc(Cl)c(S(=O)(=O)F)c2)c(Cl)c1` is higher in growth inhibition: -21.1% for the first, -18.1% for the second.

First: O=[N+]([O-])c1ccc(O)c(CBr)c1
Second: O=C(O)c1ccc([As](=O)(O)O)cc1[N+](=O)[O-]
The growth inhibition of the first is higher: 35.5% for the first, -3.85% for the second.

First: Cn1ccnc1C[N-]Cc1nccn1C.O=[N+]([O-])[O-].O=[N+]([O-])[O-].[Cu+2]
Second: C/C1=N\NC(=O)c2ccccc2C(=O)N/N=C(\C)c2cccc1n2.O=[N+]([O-])[O-].[Zn+2]
The growth inhibition of the first is higher: 18.2% for the first, -8.85% for the second.

Compared with `CN(C)C(=O)C1(c2ccccc2)CCNCC1`, `CC(=O)OC1(C(C)=O)CC2(c3ccccc3)OC1(c1ccccc1)c1ccccc12` (stereo not given) is lower in growth inhibition: 19.4% for the first, -0.55% for the second.

First: O=C1[C@@H]2[C@H](C(=O)N1c1ccccc1)[C@H]1CC[C@H]2N1C(=O)c1ccccc1
Second: O=Cc1cn(CCCCCCCCCCCCn2cc(C=O)c3ccccc32)c2ccccc12
The growth inhibition of the first is higher: 18.9% for the first, -2.75% for the second.

Going from `Brc1ccc2nncc(N3CC3)c2c1` to `COc1ccc2c(c1OC)C[C@@H]1c3c(cc4c(c3-2)OCO4)CCN1C`, the growth inhibition rises from -13.2% to 21.2%.

Going from `NC(=O)Cc1ccc([As]=O)cc1` (stereo not given) to `O=C1C(=O)c2ccccc2C(O)=C1CN(CCCl)CCCl`, the growth inhibition rises from 19.6% to 31.6%.

Work on `C/C=C(\C)C(=O)N[C@@H](c1ccccc1)[C@@H](O)C(=O)OC1C[C@@]2(O)[C@@H](OC(=O)c3ccccc3)[C@@H]3[C@]4(OC(C)=O)CO[C@@H]4C[C@H](O)[C@@]3(C)C(=O)[C@H](OC(C)=O)C(=C1C)C2(C)C` (stereo not given in full) yielded a growth inhibition of 34.1%.

With `CN(C)CCc1ccc(O)cc1` the growth inhibition was 3.9% and -2.85%.
With `O=C(O)C(O)C(O)C(O)C(O)C(O)C(O)CO.[Cd]` (stereo not given) the growth inhibition was 29.4% and 27.9%.
For `CC12CCC3C(=CC=C4CC(O)CCC43C)C1CCC2=O` (stereo not given), the growth inhibition was 1.9% and 14.2%.
With `CC(=O)CC(C)=O.CC(=O)CC(C)=O.CC(=O)CC(C)=O.[Mn]` the growth inhibition was 11.2% and 10.1%.
For `C=C1CC2CC[C@@]34CC5O[C@@H]6C(O[C@H]7CC[C@H](CC(=O)OC8C(C)C9OC%10C[C@]%11(C[C@@H]%12O[C@]%13(CC(C)[C@@H]%14O[C@H](C(O)CC(O)CO)C[C@@H]%14O%13)CC(C)[C@@H]%12O%11)OC%10CC9O[C@H]8C[C@H]8OC(CC[C@@H]1O2)C[C@@H](C)C8=C)OC7[C@@H]6O3)[C@H]5O4` (stereo not given in full), the growth inhibition was 87.3% (active).
